High-throughput results deposited in PubChem BioAssay by several laboratories.
Only some compounds are listed: those with a hit (about 10% of all), similar ones and a draw of the others.
ROMK mod – human ROMK K+ channel modulation, primary screen; Tet-inducible ROMK, thallium flux fluorescence; actives lie on both sides; AID 1918; P48048; 130,000 compounds, 2% hits; B-score at 10 µM;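 active = signal ratio slope over the read window, or its plate-corrected B-score, at least 3 SD from the plate mean, either direction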;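 also: B-score of the F/F0 ratio slope over 7 to 12 s after thallium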
Target sequence (P48048 whole entry, looked up): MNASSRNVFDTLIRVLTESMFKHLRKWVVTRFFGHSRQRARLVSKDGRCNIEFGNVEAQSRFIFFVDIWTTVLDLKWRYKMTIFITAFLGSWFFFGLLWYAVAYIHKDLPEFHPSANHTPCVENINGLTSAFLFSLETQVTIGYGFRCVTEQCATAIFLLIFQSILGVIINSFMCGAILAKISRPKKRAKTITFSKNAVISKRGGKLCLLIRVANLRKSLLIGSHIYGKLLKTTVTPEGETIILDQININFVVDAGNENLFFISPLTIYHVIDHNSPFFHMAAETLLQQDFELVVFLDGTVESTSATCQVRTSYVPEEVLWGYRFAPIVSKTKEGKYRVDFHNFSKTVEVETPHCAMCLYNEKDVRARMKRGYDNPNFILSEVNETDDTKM
Lmaj promast – Leishmania major promastigote growth inhibition; 200,000 compounds, 9% hits; AID 1063; inhibition, % at 10 µM; Leishmania major promastigotes, resazurin fluorescence viability; in the data active = inhibition above about 50%;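 also: promastigotes grown with compound for 44 hours at 28 °C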
PTEN del growth – growth suppressors of cells with PTEN tumor suppressor deletion | HCT116 PTEN-null viability, CellTiter-Glo, 60 h; active compounds read low | viability, % at 10 µM | 140,000 compounds, 1.2% hits;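 active = viability at or below a set limit, 4 SD under the median of all tested compounds, cut at about 3.7% in these data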;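 also: PTEN knockout HCT116 line with beta catenin targeted HCT116 as companion control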
Insulin prom inh – TRM-6 insulin promoter activity inhibition; TRM-6 cells (human fetal islet line), insulin promoter-eGFP reporter, imaging; reporter expression induced with tamoxifen; inhibition, % at 2 µM; 130,000 compounds, 0.9% hits;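 active = inhibition above the mean plus 3 SD, with well images judged a real hit on visual review, cut at about 60% in these data, passing the limit was not always enough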
HCT116 bCat-KO – beta-catenin-lacking colon tumor cell growth suppression; HCT116 beta-catenin knockout viability, CellTiter-Glo, 60 h; active compounds read low; viability, % at 10 µM; 140,000 compounds, 1.5% hits; AID 818;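 active = viability at or under a set limit, the compound median less 4 SD, cut at about 6% in these data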
p97 inhibitor – inhibitors of human p97 ATPase; P55072; recombinant p97 ATPase, Kinase-Glo ATP luminescence, 3 h; inhibition, % at 8 µM; 220,000 compounds, 0.42% hits; AID 1481; in the data active = inhibition above about 15%
A number is an active result; - = inactive; . = no result given.

SMILES	ROMK mod	Lmaj promast	PTEN del growth	Insulin prom inh	HCT116 bCat-KO	p97 inhibitor
Cc1c(C(=O)NCc2ccc3c(c2)OCO3)cccc1[N+](=O)[O-]	-	-	-	-	-	-
Cc1ccc(N(CC(=O)NC2CCC(C)CC2)S(=O)(=O)c2cccnc2)cc1 (stereo unspecified)	.	67	-	.	-	-
CC1CN(CC(O)COCc2ccc3c(c2)OCO3)CC(C)O1 (stereo unspecified)	-	69	.	-	.	-
COc1cc(/C=N/Nc2ccccc2[N+](=O)[O-])cc(OC)c1O	-	-	.	-	.	-
Cc1ccc(SCC(=O)NC(=O)Nc2ccc3c(c2)OCCO3)cc1C	.	-	-	-	-	-
COc1ccc(Nc2nc(NC(C)(C)C)nc(N3CCOCC3)n2)c(OC)c1	-	-	.	-	.	-
COc1ccc(Cl)cc1NC(=O)C(C)N1CCN(C/C=C/c2ccccc2)CC1 (stereo unspecified)	.	62.0	-	-	-	-
CCC(=O)n1nc(-c2ccccc2)nc1NCc1ccccc1	.	-	-	86	-	-
CCOC(=O)C1C(C)=C(Nc2ccc(OC)cc2)C(=O)N1c1ccc(OC)cc1 (stereo unspecified)	.	-	-	-	-	-
CSC(=CC(=O)c1ccc(F)cc1)SC	.	.	.	.	.	-
COc1ccc(C(=O)c2c(C(F)(F)F)oc3c2C(=O)c2ccccc2C3=O)cc1	.	99.8	1.8	-	1.2	-
CCN(CC)C(=O)NC1CC(=O)N(c2ccc(OC)cc2)C1 (stereo unspecified)	.	-	-	.	-	-
O=c1[nH]c(=O)c2ncc(-c3ccc(Cl)cc3)nc2[nH]1	-	80	.	.	.	-
CCOc1ccccc1-n1c(CN2CCN(C(=O)c3ccco3)CC2)nc2ccccc2c1=O	.	-	2.5	-	3.6	-
Cc1c(Cl)c([N+](=O)[O-])nn1Cc1ccc(C(=O)N/N=C\c2cccc(Br)c2)o1	.	55	-	-	-	-
CSc1ccc(CNc2ccc(C)cc2)cc1	.	100	-	.	-	-
CNc1ccc(Br)cc(C(=O)/C=C/c2cccc(Cl)c2Cl)c1=O	-	96	.	.	.	-
COC(=O)[C@@]1(Cc2ccccc2)[C@H]2c3cc(C(=O)N4CCCC4)n(Cc4ccsc4Br)c3C[C@H]2CN1C(=O)c1ccccc1	-	54.1	-	-	-	-
CCN1CCN(C(=O)C(N)Cc2ccccc2)CC1 (stereo unspecified)	-	-	.	.	.	-
CCOc1ccc(OCC)c(S(=O)(=O)NCCOC23CC4CC(CC(C4)C2)C3)c1	-	77.8	-	-	-	-
CCC(=O)NC(/C=C/c1ccccc1)c1cc([N+](=O)[O-])c2cccnc2c1O (stereo unspecified)	.	-	-	.	-	-
CCOC(=O)c1ccc(NC(=O)CSc2nc3sc(C(=O)O)c(C)c3c(=O)[nH]2)cc1	-	-	.	.	.	-
NNC(=O)c1cc2ccccc2cc1O	.	63.8	-	-	-	-
CCCCNC(=S)N(C)/N=C/c1ccc(OCc2ccc(C(=O)OC)cc2)c(OC)c1	-	-	-	-	-	-
N/C(=N\OS(=O)(=O)c1ccc2ccccc2c1)c1ccccn1	-	-	.	-	.	-
SMILES	ROMK mod	Lmaj promast	PTEN del growth	Insulin prom inh	HCT116 bCat-KO	p97 inhibitor
Cc1cc(NC(=S)N(CCCN2CCN(C)CC2)Cc2ccco2)ccc1Cl	-	-	.	.	.	-
O=C(/C=C/c1ccc(O)c(O)c1)c1ccc(S(=O)(=O)N2CCCCCC2)cc1	-	95	-	-	-	-
O=C(Nc1ccc(N2CCN(C(=O)c3ccc(Cl)cc3)CC2)cc1)c1ccc2c(c1)OCCO2	.	-	-	-	-	-
CCc1ccc(OCC(O)CN2CCC(CN3C(=O)c4cccc5cccc(c45)C3=O)CC2)cc1 (stereo unspecified)	-	100.3	1.2	-	1.1	-
Cc1ccc(NC(=S)N2CCN(Cc3ccccc3)CC2)c(C)c1	-	-	-	-	-	-
c1ccc(C(c2nnnn2Cc2ccco2)N2CCN(c3nc4ccccc4s3)CC2)cc1 (stereo unspecified)	.	98	-	-	-	-
COc1ccc(N2C(=O)CSC23C(=O)N2c4c(cccc43)C(C)=CC2(C)C)cc1 (stereo unspecified)	-	99.6	-	-	-	-
COc1ccc(F)cc1C(=O)C1CCCN(C(=O)c2cccc(N(C)C)c2)C1 (stereo unspecified)	.	-	.	.	.	-
CCOC(=O)COc1c(/C=N\O)cc(Cl)cc1OC	-	-	.	-	.	-
CN(C)S(=O)(=O)Nc1ccc(Oc2ccccc2)cc1	.	82	-	-	-	-
S=C(c1ccc(Cl)cc1)N1CCN(Cc2ccccc2)CC1	-	-	.	.	.	-
COc1cc(CNCCc2ccccc2F)ccc1OCc1ccc(Cl)nc1	-	100	-	-	-	-
CCCNC(=O)c1nn2cc(Br)cnc2c1Br	.	-	.	.	.	-
CCCCn1c(CNC(=O)CCC)nc2ccccc21	.	-	-	.	-	-
O=C1CS/C(=N/N=C/c2c[nH]c3ccccc23)N1	-	.	.	.	.	-
CCS(=O)(=O)N1CCN(c2ccccn2)CC1	.	92	-	-	-	-
COc1cc(OC)c(/C=N/n2c(C)nnc2C)c(OC)c1	-	-	-	-	-	-
COC(=O)c1ccc(NC(=S)N(Cc2cccnc2)Cc2ccco2)cc1	-	100	.	-	.	-
Nc1ccc(NC(=O)NC2CCCCC2)cc1[N+](=O)[O-]	.	-	.	.	.	-
O=C(Nc1cc(S(=O)(=O)N2CCOCC2)ccc1N1CCCC1)c1cccnc1Cl	.	.	.	.	.	-
Cc1ccc(C(c2nnnn2CCC(C)C)N2CCN(C)CC2)cc1 (stereo unspecified)	.	-	-	-	-	-
COc1ccc(/C(C)=N/N=C2/NC(=O)CC(C(=O)O)S2)cc1 (stereo unspecified)	.	-	-	.	-	-
CCOC(=O)CSc1nc2sc3c(c2c(=O)n1C1CCCCC1)CCN(C)C3	-3.5	-	-	-	-	-
CC(=O)c1cccc(NC(=O)c2ccc(-c3ccccc3[N+](=O)[O-])o2)c1	-	75	-	-	-	-
Cc1ccc(CNCCC2=CCCCC2)cc1	-	70	-	-	-	-
SMILES	ROMK mod	Lmaj promast	PTEN del growth	Insulin prom inh	HCT116 bCat-KO	p97 inhibitor
O=C(c1cn(-c2ccccc2)nc1-c1ccc(F)cc1)N1CCCCC1	.	81	-	-	-	-
O=C(O)CCC(=O)Nc1ccccc1C(=O)NCc1ccccc1	-	51	-	-	-	-
Cc1cccc(C)c1NC(=O)C(NC=O)c1ccc(Cl)cc1 (stereo unspecified)	.	-	-	-	-	-
Cc1ccc(/C=C/C(=O)O)cc1S(=O)(=O)Nc1ccc(C(=O)O)cc1	-	.	.	.	.	-
Clc1cccc(/C(Cc2nc3ccccc3[nH]2)=N\Nc2ccccc2)c1	.	-	-	.	-	-
CCOC(=O)C1CCCN(CC(O)COc2ccc(OC)cc2C(C)(C)C)C1 (stereo unspecified)	.	-	-	.	-	-
CC(C)c1nc(SCC(=O)N2CCCc3ccccc32)c2c(=O)n(C)c(=O)n(C)c2n1	.	51	-	.	-	-
COc1ccc(C=O)c(OC)c1	-	-	.	.	.	-
Cc1ccc(NC(=S)NCC(C)C)cc1	-	78	-	-	-	-
CCOC(=O)c1c(C(C)(C)C)oc2ccc(O)cc12	.	100	-	-	-	-
CC(=O)C1=C(O)C(=O)N(c2ccc(S(=O)(=O)Nc3nccs3)cc2)C1c1ccc(F)cc1 (stereo unspecified)	-	.	.	.	.	-
CCOC(=O)N1CCC(N2Cc3cccc(C(=O)NCc4ccc(OC)cc4)c3C2=O)CC1	-	70	-	-	-	-
COc1cc(C(=O)Nc2cccc(C)c2C)c(Br)c(OC)c1OC	-	-	.	-	.	-
